Inconclusive results are not listed. Active and inactive are the calls of the source. Calls come from the whole dose curve; as a rule, active = well fitted inhibition curve with a large enough effect; inconclusive = small, poorly fitted or top-dose-only effect; inactive = no such curve, though single readings can be large or run the other way.

Results on 40 compounds are retold here after PubChem BioAssay (NCATS).
Potency is the fitted concentration of half-maximal effect.

The nature of this test: qHTS Screen of the MIPE 4.0 Collection Against Ewings Sarcoma (TC32) (AID 1259256). Note: nearly all actives have a fitted effect of over 45% in size. To be noted: TC32 Ewing sarcoma viability, CellTiter-Glo, 48 h; series mostly up to 45.8 µM. The text has this: There is a large unmet medical need for treatments for Ewing sarcoma, a pediatric sarcoma. We sought to identify compounds that inhibited Ewing sarcoma cells in vitro with the goal to then test promising drugs in two drug combinations in vitro to look for synergistic drug combinations. Promising combinations would then proceed to additional validation, including in vivo testing.
Using the NCATS developed oncology compound library called the Mechanism of Interrogation Plate (MIPE), four Ewing sarcoma cell lines were evaluated (TC32, TC71, RDES, EW8). Compounds, in a 12-point titration series, were incubated with cells for 48 hours and the read out was cell viability (CellTiter-Glo from Promega). These initial experiments were used to select appropriate concentrations of each single agent for subsequent two-drug matrix combinations such that the concentrations in the matrices would span both activity and non-activity.
Cells, in the log phase of growth, were seeded in 5 uL of RPMI plus 5% FBS, […] L-glutamine, 100 U/ml penicillin and 100 ug/ml streptomycin into 1536-well solid-bottom white tissue culture treated Greiner Bio One Plates (789173-F) using a MultiDrop Combi (Thermofisher Scientific) dispenser and a small sterile cassette. One column was media alone to be used as a :"no cells" control. The plates were then covered with sterilized stainless steel gasketed lids from Kalypsys. After allowing cells to attach for 4 hours, 23 nL of test compound or control (negative control DMSO and positive control 9.2 uM Bortezomib-final) were added from a 1536-well polypropylene compound source plate to each well using a 1536 head pin tool from Kalypsys. Cells were then incubated for 48 hours at 37C, 95% relative humidity and 5% CO2. After 48 hours, plates were removed from the incubator and 3 uL of CellTiter-Glo (Promega) was added using an Aurora Flying Reagent Dispenser Bioraptor. Plates were incubated at room temperature for 10 minutes prior to reading the luminescence on the Viewlux (PerkinElmer). The relative luciferase units are used to calculate the percent activity using the activity of DMSO in the cells and no cells columns for normalization of no inhibition and full inhibition respectively.
In general terms: Quantitative high-throughput screening tests each substance at several concentrations.
Take `O=C(C=Cc1ccc(O)cc1)c1ccc(O)cc1O`: the Potency was 16.6 µM (active). Regarding `COc1ccc2nc3cc(Cl)ccc3c(Nc3cc(CN4CCCC4)c(O)c(CN4CCCC4)c3)c2n1`, the Potency was 16.6 µM (active).

Regarding `COc1c(C)c2c(c(O)c1CC=C(C)CCC(=O)OCCN1CCOCC1)C(=O)OC2`, the Potency was 1.32 µM (active).

As to `CC1=C[C@@H]2[C@@H]([C@@H](O)C[C@@]3(C)[C@H]2C[C@@H](C)[C@]3(O)C(=O)CO)[C@@]2(C)Cc3cnn(-c4ccccc4)c3C=C12`, the Potency is 23.5 µM (active).

Consider `CCC(=O)OCC(=O)[C@@]1(OC(=O)CC)[C@@H](C)C[C@@H]2[C@H]3CCC4=CC(=O)C=C[C@]4(C)[C@@]3(F)[C@@H](O)C[C@@]21C`, for which the Potency entry was “inactive”. The same measure for `CC(C)Oc1cc(Nc2nc(N[C@@H](C)c3ccc(F)cn3)ncc2Cl)[nH]n1`: 16.6 µM (active); for `O=c1cc(-c2ccc(O)c(O)c2)oc2cc(O)cc(O)c12`: “inactive”; for `NCc1c[nH]c(=S)n1[C@H]1CCc2c(F)cc(F)cc2C1`: 23.5 µM (active). The result for `CCCCCCOC(=O)N=C(N)c1ccc(NCc2nc3cc(C(=O)N(CCC(=O)OCC)c4ccccn4)ccc3n2C)cc1` reads 7.43 µM (active); that for `CCN(CCO)CCCOc1ccc2c(Nc3cc(CC(=O)Nc4cccc(F)c4)[nH]n3)ncnc2c1`, 0.059 µM (active). With `CCCCC(F)(F)[C@@]1(O)CC[C@H]2[C@H](CC(=O)[C@@H]2CCCCCCC(=O)O)O1`, the Potency is 2.96 µM (active).

As for `O=C1NC(=O)C(=Cc2ccc(-c3ccc(F)cc3O)o2)S1`, the Potency is 23.5 µM (active). As for `O=C(Nc1ccc(OC(F)(F)F)cc1)c1sccc1NCc1ccnc2ccccc12`, the Potency was 18.7 µM (active). For `CN(C)c1nc(Cc2ccc(NC(=O)c3ccc(C(F)(F)F)cc3)cc2)nc(N(C)C)c1CC(=O)O`, the Potency result was “inactive”. Consider `CN(C)S(=O)(=O)c1ccc2c(c1)C(=Cc1cc3c([nH]1)CCCC3)C(=O)N2`, for which the Potency is 3.72 µM (active). For the compound `Cn1cc(-c2ccc3nnc(Sc4ccc5ncccc5c4)n3n2)cn1`, the Potency entry is “inactive”. The same measure for `C[C@@]1(c2cc(-c3cncnc3)c(F)cc2F)CCSC(N)=N1`: “inactive”; for `CC(=O)Nc1cccc(-n2c(=O)n(C3CC3)c(=O)c3c(Nc4ccc(I)cc4F)n(C)c(=O)c(C)c32)c1`: 23.5 µM (active); for `COc1ccc(C=CC(=O)Nc2ccccc2C(=O)O)cc1OC`: “inactive”.

Regarding `O=C(CCCN1CCN(c2ccc(F)cc2)CC1)NC1c2ccccc2CSc2ccccc21` (stereo not given), the Potency is 16.6 µM (active). As to `CC(C)(F)C[C@H](N[C@@H](c1ccc(-c2ccc(S(C)(=O)=O)cc2)cc1)C(F)(F)F)C(=O)NC1(C#N)CC1`, the Potency was 18.7 µM (active).

In the case of `Cc1nc(C(=O)NCC(=O)O)c(O)c2ccc(Oc3ccccc3)cc12`, the Potency entry was “inactive”. The result for `CN1N=C(N)c2cn([C@@H]3O[C@H](COP(=O)(O)O)[C@@H](O)[C@@H]3O)c3ncnc1c23` reads 2.64 µM (active); that for `COc1cc(Nc2nc3ccccc3nc2NS(=O)(=O)c2ccc(NC(=O)c3ccc(C)c(OC)c3)cc2)cc(OC)c1`, 18.7 µM (active); that for `N[C@@H](CC(=O)N1CCn2c(nnc2C(F)(F)F)C1)Cc1cc(F)c(F)cc1F`, 23.5 µM (active). Consider `CN1CCN2c3ncccc3Cc3ccccc3C2C1` (stereo not given), for which the Potency result was “inactive”. As to `Cc1cc(OCCCS(C)(=O)=O)cc(C)c1-c1cccc(COc2ccc3c(c2)OC[C@H]3CC(=O)O)c1`, the Potency entry is “inactive”.

In the case of `CN(C)N=Nc1nc[nH]c1C(N)=O`, the Potency entry was “inactive”.

For `COc1ccc(-c2oc3c(CC=C(C)C)c(O)cc(O)c3c(=O)c2O)cc1`, the Potency is 23.5 µM (active). The same measure for `NC(=O)c1ncn([C@@H]2O[C@H](CO)[C@@H](O)[C@@H]2O)n1`: “inactive”; for `O=C(O)CCC=CCC[C@@H]1[C@H](N2CCCCC2)[C@@H](O)C[C@@H]1OCc1ccc(-c2ccccc2)cc1`: “inactive”; for `Cc1ccc(C(=O)N(CCCN)[C@@H](c2nc3cc(Cl)ccc3c(=O)n2Cc2ccccc2)C(C)C)cc1`: “inactive”.

With `COc1ccc(Cn2ccc3ccc(C(=O)NO)cc32)cc1`, the Potency is 11.8 µM (active).

For the compound `O=C1NC(=O)C(c2cnc3ccccn23)=C1c1cn2c3c(cccc13)CN(C(=O)N1CCOCC1)CC2`, the Potency is 16.6 µM (active). As for `CO[C@@H]1C(N(C)C(=O)c2ccccc2)C[C@H]2O[C@]1(C)n1c3ccccc3c3c4c(c5c6ccccc6n2c5c31)C(=O)NC4=O` (stereo not given in full), the Potency was 3.32 µM (active). With `COc1cc(C=CC(=O)O)ccc1O`, the Potency result is “inactive”. The result for `O=C(NCCCCN1CCOCC1)c1cc2ccccc2o1` reads “inactive”; that for `C[C@]12CC[C@@H]3c4ccc(O)cc4CC[C@H]3[C@H]1[C@@H](O)[C@@H](O)[C@H]2O`, “inactive”. The result for `c1ccc(CNc2nc(N3CCOc4ccccc43)nc3c2CCCC3)cc1` reads “inactive”; that for `CC(C)n1c(C=C[C@H](O)C[C@H](O)CC(=O)O)c(-c2ccc(F)cc2)c2ccccc21`, 2.35 µM (active).
